# According to the supplement of paper PMC12494721:
# Counter-ions that a name gives are not always drawn.
# System: Escherichia coli IAI1
# Assay: growth (OD595) fold change vs plate DMSO controls (fold change (ratio)); higher = more growth
# Settings: incubation time: 27 h, anaerobic, 37 °C
# Outline: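 Anaerobic 27 h, 37 °C mGAM 96-well cultures were shaken, then read for absorbance at 595 nm. Values were blank-subtracted and corrected for compound background using 20 µM compound solutions in water. A calibration factor of 5 converted them to OD. Growth is the fold change versus the median of plate DMSO controls. Fold changes above 1.5 were set to NA, and values are the mean of 2 biological replicates.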
row,Structure (SMILES),growth
1,CCn1cc(C(=O)O)c(=O)c2cc(F)c(N3CCN(C)CC3)cc21 [Pefloxacin] (20 µM),0.0501
2,Nc1ncn(C2OC(CO)C(O)C2O)c(=O)n1 (configuration not stated) [Azacytidine-5] (20 µM),0.811
3,COc1cc(Cc2cnc(N)nc2N)cc(OC)c1OC [Trimethoprim] (20 µM),0.272
4,Cc1ccc(NC(=O)c2ccc(CN3CCN(C)CC3)cc2)cc1Nc1nccc(-c2cccnc2)n1 [Imatinib] (20 µM),1.07
5,C[C@H]1[C@H](NC(=O)/C(=N\OC(C)(C)C(=O)O)c2csc(N)n2)C(=O)N1S(=O)(=O)O [Aztreonam] (20 µM),1.04
6,Nc1nc2c(ncn2COCCO)c(=O)[nH]1 [Acyclovir] (20 µM),1.05
7,CC(C)/N=c1\cc2n(-c3ccc(Cl)cc3)c3ccccc3nc-2cc1Nc1ccc(Cl)cc1 [Clofazimine] (20 µM),1.03
8,Cc1nnc(SCC2=C(C(=O)O)N3C(=O)[C@@H](NC(=O)Cn4cnnn4)[C@H]3SC2)s1 [Cefazolin sodium salt] (20 µM),0.0255
9,C[C@H](CS)C(=O)N1CCC[C@H]1C(=O)O [Captopril] (20 µM),0.976
10,Cc1cnc(NC(=O)C2=C(O)c3ccccc3S(=O)(=O)N2C)s1 [Meloxicam] (20 µM),0.997
11,"CC(C)Cc1ccc([C@H](C)C(=O)O)cc1 [(S,+) Ibuprofen] (20 µM)",0.797
12,COc1c(N2C[C@@H]3CCCN[C@@H]3C2)c(F)cc2c(=O)c(C(=O)O)cn(C3CC3)c12 [Moxifloxacin] (20 µM),0.0497
